Screening results deposited in PubChem BioAssay by Sanford-Burnham Center for Chemical Genomics.
CendR NRP1 mod: modulators of CendR peptide binding to NRP-1, primary screen, biochemical, fluorescence polarization, uHTS | FAM-RPARPAR peptide binding to NRP-1 | inhibition, % at 25 µM | 0.85% of 360,000 active;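 active = inhibition or corrected inhibition above about 18%, plus a signal ratio from 0.5 to 1.5, limit read from the data, passing the limit was not always enough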
Target sequence (O14786 whole entry, looked up): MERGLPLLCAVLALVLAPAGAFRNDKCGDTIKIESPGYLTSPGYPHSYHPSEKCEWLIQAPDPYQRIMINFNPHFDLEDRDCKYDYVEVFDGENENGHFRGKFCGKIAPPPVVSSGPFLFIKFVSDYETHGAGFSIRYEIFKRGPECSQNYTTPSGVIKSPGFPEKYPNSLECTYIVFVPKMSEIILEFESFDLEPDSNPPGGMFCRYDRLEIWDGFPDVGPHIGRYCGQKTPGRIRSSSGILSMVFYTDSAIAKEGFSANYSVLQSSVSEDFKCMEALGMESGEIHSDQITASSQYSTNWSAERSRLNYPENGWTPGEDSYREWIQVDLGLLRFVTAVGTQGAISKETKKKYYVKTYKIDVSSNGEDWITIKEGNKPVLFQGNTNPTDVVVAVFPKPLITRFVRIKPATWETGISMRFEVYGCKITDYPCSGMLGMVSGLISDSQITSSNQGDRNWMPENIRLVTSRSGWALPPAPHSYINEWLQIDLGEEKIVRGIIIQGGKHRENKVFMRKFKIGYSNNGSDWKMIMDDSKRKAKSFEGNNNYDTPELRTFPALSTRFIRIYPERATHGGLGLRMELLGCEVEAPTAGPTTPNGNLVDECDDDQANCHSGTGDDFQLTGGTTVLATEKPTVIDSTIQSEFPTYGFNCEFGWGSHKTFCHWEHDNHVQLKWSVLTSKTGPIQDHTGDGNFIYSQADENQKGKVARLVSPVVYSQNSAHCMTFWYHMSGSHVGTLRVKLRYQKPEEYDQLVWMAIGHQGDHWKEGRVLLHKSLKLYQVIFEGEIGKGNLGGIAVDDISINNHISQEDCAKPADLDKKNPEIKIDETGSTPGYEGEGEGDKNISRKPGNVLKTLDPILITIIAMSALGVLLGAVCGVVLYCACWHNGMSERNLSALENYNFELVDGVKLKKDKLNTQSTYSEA
PABP FP inh: PABP poly(A) RNA binding inhibitors, primary screen, biochemical, fluorescence polarization, uHTS. 1% of 290,000 active. inhibition, % at 35 µM. Polyadenylate-binding protein 1 (Homo sapiens), P11940;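 note: calls also rest on retests at 20 µM and on dose response follow-up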
eIF4H inh: human eIF4H binding inhibitors, primary screen, translation initiation inhibitor project, biochemical, uHTS, fluorescence polarization; inhibition, % at 35 µM; 0.94% of 290,000 active; eIF4H fluorescence polarization binding assay;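 note: calls also rest on retests at 20 µM and on dose response follow-up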
PABP1 MLLE inh: inhibitors of PABP1 MLLE–PAM2 peptide binding, primary screen, biochemical, fluorescence polarization, FITC-PAM2, GST-MLLE; Polyadenylate-binding protein 1 (Homo sapiens), P11940; inhibition, % at 20 µM; 0.36% of 360,000 active; AID 588489, 2011; in the data active = inhibition above about 35%, passing the limit was not always enough;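 note: plate controls were DMSO wells with GST-MLLE for no effect and wells lacking GST-MLLE protein for full effect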
Numbers without * were called inactive; ? = inconclusive; . = not tested or not shown. In the library only some 2.1% were active in any assay of this set; here they are far more common. Unless noted, the rule behind the calls is not given here.

SMILES	CendR NRP1 mod	PABP FP inh	eIF4H inh	PABP1 MLLE inh
CCOC(=O)C(=CN(CCc1ccccc1)CC(=O)OC)C(=O)OCC	25.6*	-4.5	-5.9	3.6
Cc1cc([N+](=O)[O-])nn1CC(=O)N/N=C/c1ccc(O)cc1O	3.0	-2.7	7.4	0.4
COC(=O)c1sc(=S)sc1C(=O)OC	-1.1	1.5	7.9	52.3*
Cn1cnnc1SCC(=O)Nc1nc(-c2ccccc2)cs1	19.8*	1.9	5.7	-10.0
O=C(c1ccccc1)c1coc2c1C(=O)c1ccccc1C2=O	13.4	-7.3	-10.9	15.0
O=C(CC(SCc1ccco1)c1ccc(O)cc1)c1cccs1 (stereo unspecified)	-3.9	17.2	-3.8	27.6
COc1ccc(C(=O)N/C(=C\c2ccco2)C(=O)NCc2cccnc2)cc1	-13.1	7.8	60.7*	15.1
CCCCOc1ccc(/C=C/C(=O)N(CC)CC(=O)Nc2ccc3c(c2)OCCO3)cc1OC	-8.4	.	.	3.9
CC1(C(=O)Nc2cccc3ccccc23)CCN1C(=O)C1(c2ccccc2)CCCC1 (stereo unspecified)	-6.3	.	.	-15.2
CCN(C(=O)CCN1C(=O)/C(=C/c2ccccc2)SC1=S)C1CCS(=O)(=O)C1 (stereo unspecified)	-2.7	3.3	-14.9	8.9
O=C1C=CC(=Nc2ccc3c(c2)Cc2cc(F)ccc2-3)O1	-4.0	.	.	25.9
O=S(=O)(c1cc(Cl)c(Cl)cc1Cl)N1CCN2CCCC2C1 (stereo unspecified)	1.7	-4.1	0.5	-6.5
Cn1ncc2nc[nH]c(=O)c21	8.9	1.2*	?	0.2
CCC(=O)Nc1nnc(SCC(=O)NCC2CCCO2)s1 (stereo unspecified)	-1.7	5.3	-6.1	-2.7
C=C1C[C@@]23CCC4[C@@](C)(CCC[C@@]4(C)C(=O)OC)C2CC[C@]1(OC(C)=O)C3 (stereo partly specified)	29.9*	.	.	4.4
Cc1csc(SC(C)C(=O)Nc2ccccc2C)n1 (stereo unspecified)	-0.7	.	.	21.9
CC(=O)[C@@H]1[C@@H]2C(=O)N(C3CCCCC3)C(=O)[C@@H]2C2c3ccccc3C=CN21 (stereo partly specified)	.	9.2	18.1	.
COc1cccc(-n2c(=O)n(Cc3ccccc3)c(=O)c3[nH]cnc32)c1	22.1*	-6.3	2.5	6.3
C[C@@]12CCC3[C@@](CCC4[C@@]3(C)CCC[C@@]4(C)C(=O)NC3CCCCC3)(CC1=O)C2 (stereo partly specified)	32.2*	.	.	7.8
COc1cccc(C(C)(O)c2nc(-c3ccc(S(C)(=O)=O)cc3)cs2)c1 (stereo unspecified)	-5.6	.	.	-25.0
CCN(CC)C(=O)COC(=O)c1cc(-c2ccco2)nc2ccccc12	-8.2	64.1*	82.0*	18.8
COc1cc([N+](=O)[O-])cc(/C=N/NC(=O)C(C)Nc2cccc3ccccc23)c1O (stereo unspecified)	31.8*	-1.3	34.7	1.1
O=c1[nH]c(-[n+]2ccccc2)c(/C=N/N=C(\[O-])c2ccccc2)s1	-12.0	15.8	13.5	21.1
CC(=O)OC[C@@H]1CN(Cc2ccccc2)C[C@H](n2cnc3c(NC4CC4)ncnc32)O1	2.5	.	.	9.3
CCOC(=O)[C@H]1[C@H]2COc3ccc(Br)cc3[C@H]2N2C(=O)CN(Cc3ccc(C)cc3)C(=O)[C@@]12C	-11.0	.	.	46.8*
SMILES	CendR NRP1 mod	PABP FP inh	eIF4H inh	PABP1 MLLE inh
CN(Cc1ccccc1)S(=O)(=O)c1ccc(Cl)c(C(=O)OCC(=O)NC2CCS(=O)(=O)C2)c1 (stereo unspecified)	-0.4	.	.	2.5
COC(=O)c1sc(NC(=O)/C=C/c2ccc(C)o2)nc1C	-9.2	-12.3	95.3*	4.6
Nc1ccc(N=Nc2ccccc2)cc1[N+](=O)[O-]	23.4*	.	.	13.9
CNc1ccc(-c2cccc(C(=O)N3CCOCC3)c2)cn1	5.9	.	.	7.8
CCN(CC)C(=O)Cn1cc(C(=O)C(=O)N2CCN(C)CC2)c2ccccc21	-2.3	-0.7	-5.3	2.9
Cc1ccc(NCCc2ccc(C)nc2)cc1	19.9*	2.2	-4.7	9.8
CC1CN(CCC(=O)Nc2ccccc2F)CC(C)O1 (stereo unspecified)	-6.8	-3.4	-6.6	7.3
CC(NNC(=S)N1CCN(c2ccccn2)CC1)c1nccc2ccccc12 (stereo unspecified)	24.4*	.	.	1.9
CN(CC(=O)NCCc1ccc(S(N)(=O)=O)cc1)CC(=O)Nc1cccc(F)c1	-15.5	.	.	-11.7
